The campaign covered roughly 350,000 compounds. About 31,000 (8.9%) were called active. Roughly 15% stayed inconclusive and do not appear here. Calls follow the shape of the dose curve; as a rule, active = well fitted inhibition curve with a large enough effect; inconclusive = small, poorly fitted or top-dose-only effect; inactive = no such curve, though single readings can be large or run the other way. The sample as a whole holds a higher share of actives than the screen did.
biological target: Histone-lysine N-methyltransferase EHMT2 (Homo sapiens) (UniProt Q96KQ7); experiment: qHTS Assay for Inhibitors of Histone Lysine Methyltransferase G9a; conditions: G9a H3K9 monomethylation, AlphaScreen, 2 h; series mostly up to 59 µM; also: nearly all actives have a fitted effect of over 75% in size
Sequence (Q96KQ7 913-1193 limits assumed): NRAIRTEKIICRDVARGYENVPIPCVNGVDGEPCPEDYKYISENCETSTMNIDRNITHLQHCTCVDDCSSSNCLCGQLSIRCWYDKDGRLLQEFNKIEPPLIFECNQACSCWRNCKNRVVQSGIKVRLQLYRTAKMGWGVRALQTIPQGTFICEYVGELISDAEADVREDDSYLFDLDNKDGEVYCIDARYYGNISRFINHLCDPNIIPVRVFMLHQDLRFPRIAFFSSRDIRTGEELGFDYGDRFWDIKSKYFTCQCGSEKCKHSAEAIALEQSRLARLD
In short: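 Quantitative HTS format: methyltransferase activity on a biotin-tagged H3K9 peptide is measured by AlphaScreen, using a rabbit anti-monomethyl-H3K9 antibody with streptavidin donor and anti-IgG acceptor beads. Final levels are 20 nM enzyme, 500 nM peptide, 20 uM SAM; 2 h RT.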
% is scaled to controls: 0 for no effect and ±100 for the full control effect; potency is read from the fitted curve at half-maximal effect.

Potency, inactive:
COc1ccc(OCCCn2c(C3CC(=O)N(c4ccc(F)cc4)C3)nc3ccccc32)cc1 (stereo not drawn), CCn1c(-c2ccncc2)n[nH]c1=S, COc1cc(/C=N/NC(=O)CNC(=O)c2ccncc2)ccc1OC(C)=O, COC(=O)c1cccc(NC(=O)CN2CCC(NC(=O)c3cc(OC)c(OC)c(OC)c3)CC2)c1, Cn1c(SCC(=O)NC2CCCCC2)nnc1-c1ccc(N)cc1, CCOC(=O)c1c(-c2ccc(OC)cc2)oc2ccc(OCc3ccc(C(=O)OC)cc3)cc12, CCc1ccc(N(CC(=O)NCc2cccnc2)S(=O)(=O)c2ccccc2)cc1, CCc1nc2onc(C)c2c(=O)n1CC(=O)O, Cc1ccc(C(=O)Nc2c(C(=O)NC(C)(C)C)oc3ccccc23)cc1, Cc1ccc(C)c(N2CCN(S(=O)(=O)c3ccc4c(c3)C(C(C)C)C(=O)N4)CC2)c1 (stereo not drawn), CN1CCN(S(=O)(=O)c2cccc(C(=O)O)c2)CC1, CCn1cc(CCC(=O)NCc2ccc(F)cc2)c2ccccc21, CC(=O)c1ccc2c(c1)c1ccccc1n2CC(C)C, CCn1c(NC(=O)c2ccccc2)c(-c2cccs2)c(=O)c2ccccc21, CN(C)c1cccc(C(=O)Nc2nc3ccc(S(=O)(=O)NC(C)(C)C)cc3s2)c1, CCN(CC)CCCNC(=O)c1c(O)c2cc(F)cc3c2n(c1=O)C(C)CC3 (stereo not drawn), O=C(N/N=C/c1ccc(Br)o1)c1cncc(Br)c1, O=C(CN1C(=O)c2cccnc2Oc2ccc(Cl)cc21)NCCc1ccccc1, COc1ccc(N(Cc2ccccc2)S(=O)(=O)c2cccc(C(=O)O)c2)cc1, Cc1nnc(SCC(=O)NC2CCCC2)s1, O=[N+]([O-])c1ccc(N2CCN(CC(O)COc3ccccc3)CC2)cc1 (stereo not drawn), COc1ccc(C(=O)Nc2c(Cl)cc(Cl)cc2C(=O)N2CCC(C)CC2)cc1, CCOc1ccc(S(=O)(=O)NCCC(=O)N2CCCCCCC2)cc1, COc1ccc(CC(NC(C)=O)C(=O)NC2CCN(C(=O)c3ccc(Cl)cc3)CC2)cc1 (stereo not drawn), COc1cc(C2C(C(=O)c3ccco3)=C(O)C(=O)N2c2cc(C)on2)ccc1OCc1ccccc1 (stereo not drawn), N#C/C(=C\c1ccccc1C(F)(F)F)C(=O)Nc1ccccc1F, CCOc1ccc(C2C(C(=O)Nc3ccc(Cl)cc3)=C(C)Nc3nc(C(F)(F)F)nn32)cc1 (stereo not drawn), CCOc1ccc(C2CC(=O)c3c([nH]c(C(=O)OCc4ccccc4)c3C)C2)cc1 (stereo not drawn), COC(=O)c1cc(NC(=O)c2cnc(SC)nc2-c2ccccc2)cc(C(=O)OC)c1, COc1ccc(Cl)cc1C(=O)Nc1ccc(N(C)C(C)=O)cc1, CC1(c2ccc(Cl)cc2)NC(=O)N(CC(=O)c2ccc3c(c2)OCO3)C1=O (stereo not drawn), CCS(=O)(=O)c1nc(S(=O)(=O)c2ccc(C)cc2)c(NCc2ccc(Cl)cc2)s1, Cc1ccccc1NC(=O)COc1cccc2c1CCNC2=O, O=C(COc1ccc(Cl)cc1)N(Cc1ccco1)Cc1ccco1, Cc1cccc(Cn2c(SCc3ccc(C(=O)N4CCC(C)CC4)cc3)nc3ccncc32)c1, COc1cc(C(=O)Nn2c(CC(C)C)nc3ccccc3c2=O)cc(OC)c1OC, COC(=O)c1ccc(NC(=O)c2cc(S(=O)(=O)N3CCC(C)CC3)cn2C)cc1, Cc1ccc(C)c(N2CCN(C(=O)Cc3c(C(=O)O)c(C)cn3C)CC2)c1, Cc1cc(Cl)c2oc(C(=O)N(C)C(C)c3ccccn3)c(C)c2c1 (stereo not drawn), COC(=O)CSc1nnc(NC(=O)CCc2ccccc2)s1, CCN(CC(=O)Nc1c(F)cccc1F)C(=O)c1ccc(Sc2nncn2C)c([N+](=O)[O-])c1, O=C(Nc1ccc(S(=O)(=O)NCC2CCCO2)cc1)c1ccc(F)cc1 (stereo not drawn), CCN(c1ccc(Cl)cc1)S(=O)(=O)c1nnc(NC(=O)c2ccco2)s1, Cc1cc(-c2cccs2)nc(-n2cccc2)n1, Cn1nnnc1SCCCNCc1ccc(Cl)cc1, Cc1ccc(CSc2nc3ccsc3c(=O)n2CCC(C)C)cc1

Potency, active:
COc1ccc(N=Nc2c(-c3ccc(OC)cc3)[nH]oc2=O)cc1 39.8 µM, COc1cc(OC)c(-n2cc(-c3ccc(Cl)cc3)[nH]c2=O)cc1Cl 31.6 µM, COc1cccc(NC(=O)CN2CCN(c3nc(-c4cccc(OC)c4)cs3)CC2)c1 10 µM, CCOC(=O)c1c(NC(=O)c2cc(-c3ccc(Cl)cc3)on2)sc2c1CCCC2 6.31 µM, Cc1ccc(/C=N/NC(=S)NC2CCCCC2)o1 50.1 µM, CC1=CC2=NC(=O)/C(=C/c3coc4ccccc4c3=O)C(=N)N2O1 44.7 µM, CN(C(=O)CSc1nncc2ccccc12)C1CCCCC1 50.1 µM, Cc1n[nH]c(=O)c2c(NC(=O)CSc3ccccc3F)oc(C)c12 31.6 µM, Cc1ccc(CN2CCN(c3ncccn3)CC2)c(C)c1 10 µM, O=C(CNCc1ccco1)Nc1cc(S(=O)(=O)N2CCOCC2)ccc1N1CCCC1 50.1 µM, O=C(Nc1cc2c3c(c1)C1CCCC1CN3CC1CCCC21)c1ccc([N+](=O)[O-])cc1 (stereo not drawn) 10 µM, CCOc1ccc(N2CC(C(=O)NCCN3C(=O)S/C(=C\c4cccnc4)C3=O)CC2=O)cc1 (stereo not drawn) 39.8 µM

activity, negative = inhibition, inactive:
Nc1c(Cl)cc(-c2csc(N3CCCC3c3nc4cc(Cl)c(Cl)cc4n3CCOCCO)n2)cc1Cl (stereo not drawn) 23.4% [at 102 µM], CC(C)Nc1nnc(SC(C)C(=O)N(C)C2CCCCC2)s1 (stereo not drawn) 7.92% [at 0.501 µM], O=C(N/N=C\C1CC=CCC1)c1ccc(Br)o1 (stereo not drawn) 11.4% [at 102 µM], COc1ccc(CCN(Cc2cc3cccc(C)c3[nH]c2=O)C(=O)N2CCCC2)cc1OC -36.8% [at 12.7 µM], O=C(CSc1nnc(-c2cccs2)n1-c1ccccc1)NCc1ccco1 -5.59% [at 12.7 µM]

From PubChem BioAssay AID504332 (National Center for Advancing Translational Sciences (NCATS), 2011)
